Compound activity deposited in PubChem by The Scripps Research Institute Molecular Screening Center.
An excerpt weighted towards active compounds, which were near 1.1% of everything screened.
MOR-DOR ag: agonists of OPRM1-OPRD1 heterodimerization, primary screen, cell-based, luminescence | activation, % at 9.3 µM | Mu-type opioid receptor (Homo sapiens) + Delta-type opioid receptor (Homo sapiens), … | 340,000 compounds, 0.3% hits | cells; in the data active means activation above about 18%
Target sequence (P35372 whole entry, looked up): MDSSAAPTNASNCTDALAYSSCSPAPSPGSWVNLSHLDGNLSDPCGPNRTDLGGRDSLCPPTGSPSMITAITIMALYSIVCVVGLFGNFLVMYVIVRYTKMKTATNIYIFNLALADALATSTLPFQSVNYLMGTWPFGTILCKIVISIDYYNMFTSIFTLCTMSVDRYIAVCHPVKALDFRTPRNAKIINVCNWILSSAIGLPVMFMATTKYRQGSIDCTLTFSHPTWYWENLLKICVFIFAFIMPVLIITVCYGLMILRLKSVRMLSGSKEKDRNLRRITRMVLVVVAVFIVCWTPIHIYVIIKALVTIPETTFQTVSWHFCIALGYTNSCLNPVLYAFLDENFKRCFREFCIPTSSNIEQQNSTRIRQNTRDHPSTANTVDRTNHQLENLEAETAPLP
Target sequence (P41143 whole entry, looked up): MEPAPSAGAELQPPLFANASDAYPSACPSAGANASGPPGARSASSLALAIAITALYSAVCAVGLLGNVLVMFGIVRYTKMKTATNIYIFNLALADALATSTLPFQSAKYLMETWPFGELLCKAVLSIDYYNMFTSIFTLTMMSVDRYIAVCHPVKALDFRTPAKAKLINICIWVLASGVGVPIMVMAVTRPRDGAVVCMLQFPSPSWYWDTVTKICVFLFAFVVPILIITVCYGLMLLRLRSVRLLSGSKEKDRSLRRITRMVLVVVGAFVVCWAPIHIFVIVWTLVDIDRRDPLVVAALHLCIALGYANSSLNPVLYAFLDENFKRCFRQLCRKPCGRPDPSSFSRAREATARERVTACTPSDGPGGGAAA
HTR5A ag ctr: HTR5A agonists in luminescence cell assay, primary screen, counter-screen for OPRM1-OPRD1 heterodimer agonist project, full-deck HTS; 340,000 compounds, 0.61% hits; activation, % at 9.3 µM; 5-hydroxytryptamine receptor 5A (Homo sapiens), P47898; cell-based; AID 504692, 2011; in the data active means activation mostly above about 9.5%, no sharp cut-off; inactive means mostly below about 7.6%
OPRM1-OPRD1 inv: inverse agonists of MOR-DOR heterodimerization, primary screen, cell-based, luminescence; inhibition, % at 9.3 µM; 340,000 compounds, 0.21% hits; cell-based MOR-DOR heterodimer luminescence, inverse agonism; Mu-type opioid receptor (Homo sapiens) + Delta-type opioid receptor (Homo sapiens), …; AID 504357, 2011; in the data active means inhibition above about 22%, passing the limit was not always enough
HTR5A inv ctr: HTR5A inverse agonists in luminescence cell assay, primary screen, counter-screen for OPRM1-OPRD1 heterodimer inverse agonist project, full-deck HTS; inhibition, % at 9.3 µM; 340,000 compounds, 0.083% hits; HTR5A cell line, inverse agonism; 5-hydroxytryptamine receptor 5A (Homo sapiens), P47898; in the data active means inhibition mostly above about 23%, no sharp cut-off; inactive means mostly below about 18%
Large screens that a line does not name were inactive.

COc1ccc(CNc2nc(NCc3ccc(OC)c(OC)c3)n(C(=O)c3cccs3)n2)cc1OC	HTR5A ag ctr 14
CCCCCCCCCCCCCCCC[n+]1ccc(C(N)=O)cc1	none
Cc1ncc(CO)c2c1Oc1nc(-c3ccccc3F)nc(SCC(=O)N(C)c3ccccc3)c1C2	MOR-DOR ag 20, HTR5A ag ctr 12
CCCN(CCC)CCCNC(=O)C1CCC(CNS(=O)(=O)c2cccc3nsnc23)CC1 (centres undefined)	none
Cc1[nH]c2ccc(-c3nnc(SCC(=O)c4ccccc4F)o3)cc2c1C	HTR5A ag ctr 12
COc1cc(C(=O)OCC(=O)N2CCCC2=O)cc(OC)c1C	none
CC12CCC(O)CC1=CCC1C2CCC2(C)c3[nH]ncc3CC12 (centres undefined)	none
CC1Nc2ncnc(N3CCOCC3)c2N(Cc2ccccc2)C1=O (centres undefined)	none
CC(C)CC(=O)Nc1cc2nn(-c3ccccc3)nc2cc1Cl	HTR5A ag ctr 9.1
Cc1nc2ccccc2n1S(=O)(=O)c1ccc(S(=O)(=O)N2CCCCCC2)cc1	HTR5A ag ctr 14
Cc1occc1-c1nnc(SCC(=O)Nc2ccccc2N2CCCCC2)n1C	HTR5A ag ctr 9.8
CC(C)C[C@H](NC(=O)c1nc[nH]c1C(=O)NC1CCN(C(=O)OC(C)(C)C)CC1)C(=O)OCc1ccccc1	HTR5A ag ctr 12
COc1cccc(-n2c(=S)sc3c(=O)n(-c4ccccc4OC)c(=S)[nH]c32)c1	HTR5A ag ctr 8.9
CCCC(=O)Nc1ccc2c(c1)nc(CN1CCN(C(=O)OCC)CC1)n2CC	HTR5A ag ctr 9.8
O=C(C1CCN(S(=O)(=O)c2ccccc2)CC1)N1CCc2ccccc21	none
CC(C)N(Cc1ccccc1)C(=O)COC(=O)c1cc(S(=O)(=O)N(C)C)ccc1N1CCCC1	none
CCOC(=O)C1CCCN(c2c(C(=O)c3ccccc3)cnc3ccc(OC)cc23)C1 (centres undefined)	OPRM1-OPRD1 inv 36, HTR5A inv ctr 30
CN(Cc1ccc(C(C)(C)C)cc1)C(=O)C1CSC2(C)CCC(=O)N12 (centres undefined)	none
Cc1c(C(=O)Nc2nc3ccccc3[nH]2)oc2ccccc12	HTR5A ag ctr 11
CC[C@@]1(C(=O)OC)N[C@H](CN(C)C(=O)COC)[C@@H]2C(=O)N(C)C(=O)[C@@H]21	none
COc1ccc(NS(=O)(=O)c2cccc(C(=O)NCc3ccccc3CN3CCCC3)c2)cc1	HTR5A ag ctr 12
Cc1cccc(OCc2nnc(SCC(=O)N3CCCCC3)o2)c1	none
Cc1cc(/C=C\c2nc(O)c([N+](=O)[O-])c(=O)[nH]2)c(C)n1-c1ccccc1	MOR-DOR ag 34
NC(=O)CSCc1c(Cl)cccc1Cl	HTR5A ag ctr 13
COc1ccccc1-c1ccc(SCc2ccc(F)cc2)nn1	HTR5A ag ctr 9.5
CCCNC(=O)Cn1c(=O)oc2cc(S(=O)(=O)N3CC(C)CC(C)C3)ccc21 (centres undefined)	HTR5A ag ctr 11
O=C(CNc1ccc(Br)cc1)c1ccccc1	none
COc1ccc(N=CC2=C(O)CC(c3ccccc3)CC2=O)c(OC)c1 (centres undefined)	none
CC1Sc2ccc(S(=O)(=O)N(C)Cc3ccccc3)cc2NC1=O (centres undefined)	none
Cc1ccc(N(CC(=O)N=Nc2c(O)[nH]c3ccccc23)S(C)(=O)=O)c(C)c1	none
COc1ccc(OCCC(=O)Nc2ccccc2)cc1	none
CCCCn1c(N)c(N(C)C(=O)c2ccc(OCC3CCCO3)cc2)c(=O)[nH]c1=O (centres undefined)	none
COc1ccccc1C(=O)NCCC(=O)NC1CCCCCC1	none
O=C1N/C(=C/c2cccn2-c2ccc(F)cc2)C(=O)N1Cc1ccccc1F	HTR5A ag ctr 12
CC(C)(C)C1=CC(=O)C(=O)C(C(C)(C)C)=C1	MOR-DOR ag 36
Cc1ccccc1N1CCN(C2CCCN(C(=O)CCC3(C)CC3)C2)CC1 (centres undefined)	HTR5A ag ctr 10
Cc1cc(C(=O)CSc2nc3ccccc3[nH]2)c(C)n1CC1CCCO1 (centres undefined)	HTR5A ag ctr 13
CCC1Nc2ncnc(N3CCOCC3)c2N(Cc2ccc(OC)cc2)C1=O (centres undefined)	none
COC(=O)c1nnn(-c2ccsc2C(=O)OC)c1C(=O)OC	none
CCOc1ccccc1N=CC1=C(O)CC(c2ccccc2)CC1=O (centres undefined)	HTR5A ag ctr 13
CCCCNC(=S)NNC(=O)CCn1nc(C)c(Br)c1C	OPRM1-OPRD1 inv 76, HTR5A inv ctr 49
Cc1ccc(C(=O)O)cc1NCc1ccncc1	none
Cc1occc1-c1nnc(SCC(=O)Nc2ccccc2)n1C	none
C/C(=N/NS(=O)(=O)c1ccc(C)cc1)c1ccc2c(c1)OCO2	none
CCOc1cc(N2CCOCC2)c(OCC)cc1NC(=O)COc1ncnc2ccccc12	none
COc1ccc(NC(=O)CC2C(=O)N(c3ccc(F)cc3)C(=S)N2NC(=O)c2ccc(Cl)cc2)cc1 (centres undefined)	HTR5A ag ctr 12
CCCn1c(C)cc(C(=O)COC(=O)c2cc(S(=O)(=O)NCC(C)C)c(Cl)cc2Cl)c1C	HTR5A ag ctr 14
CCn1c(O)c(/C=N/N=C/c2ccccc2)c2ccc(C3=NNC(=O)CC3)cc21	HTR5A ag ctr 13
O=C(CC(Cc1ccccc1)C(=O)O)Nc1ccc(Cl)c(Cl)c1 (centres undefined)	HTR5A ag ctr 10.0
CC(=O)OC1CC2(C)C(CCC2(O)C(C)=O)C2CCC3C(Cl)C(=O)CCC3(C)C12 (centres undefined)	none
Cc1cc(Nc2nc3ccccc3nc2Cl)n(-c2ccc([N+](=O)[O-])cc2)n1	HTR5A inv ctr 38
O=C(Cc1c(Cl)cccc1Cl)OCC(=O)N1CCOCC1	none
CCN(CC(=O)Nc1ccc(NC(C)=O)cc1)C(=O)COc1ccc(C(=O)c2ccccc2)cc1	none
Cc1ccc(SCc2[nH]nc3c2C2(C(=O)Nc4ccc(F)cc42)C(C#N)=C(N)O3)cc1 (centres undefined)	none
CCCOc1ccccc1-c1nc2c([nH]1)c(=O)[nH]c(=O)n2C	HTR5A ag ctr 13
O=S(=O)(CCNC1CC1)NC1CCCCC1	none
COc1ccc(-c2cc(C(=O)O)no2)cc1	HTR5A ag ctr 9.8
CC12CCC(=O)N1C(C(=O)NNC(=O)COc1cccc(C(F)(F)F)c1)CS2 (centres undefined)	none
CCOC(=O)C1=C(CC)OC(N)=C(C#N)C1c1cccs1 (centres undefined)	HTR5A ag ctr 11
COc1ccccc1OCC(=O)Nc1ccc(Cl)cc1	none
Oc1ccccc1C=NNc1nc2ccccc2s1	none
O=C(NC1CC1)c1cccc(NC(=O)c2cn3ccccc3n2)c1	HTR5A ag ctr 13
Cc1cccc2c1-c1sc(C(=O)NCCCN3CCC(C)CC3)cc1CO2	HTR5A ag ctr 11
COc1ccc(/C=C(\NC(=O)c2ccco2)C(=O)N2CCCCC2)cc1	none
Cc1ccc(S(=O)(=O)N2CCCCC2c2cccnc2)c(C)c1C (centres undefined)	HTR5A ag ctr 13
CCN=c1sc(C(=O)OC)cc(=O)n1CC	HTR5A ag ctr 11
O=C(NCc1ccc(F)cc1)C1CCC(CNS(=O)(=O)c2cccs2)CC1 (centres undefined)	HTR5A ag ctr 14
